Source: paper PMC11006913
Numbering of substitutions follows the chain as printed.

Columns and labels:
Experiment in all cases: PBM; 200 nM protein, PBS
Settings in all cases: dsDNA, one strand shown
NKX2-5 = NKX2-5 (Homo sapiens, UniProt P52952 125-210, R139K)
HOXB9 [1] = target: HOXB9 (Homo sapiens, UniProt P17482 171-250, T197M)
HOXC9 [2] = target: HOXC9 (Homo sapiens, UniProt P31274 178-260, K195R)
VENTX [3] = target: T1, VENTX (Homo sapiens, UniProt O95231 78-163)
T1 sequence: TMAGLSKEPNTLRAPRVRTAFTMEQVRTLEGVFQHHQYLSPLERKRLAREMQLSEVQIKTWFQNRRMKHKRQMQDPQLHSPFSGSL

PAX4 [4] = target: T2, PAX4 (Homo sapiens, UniProt O43316 9-242, R200K)
T2 sequence: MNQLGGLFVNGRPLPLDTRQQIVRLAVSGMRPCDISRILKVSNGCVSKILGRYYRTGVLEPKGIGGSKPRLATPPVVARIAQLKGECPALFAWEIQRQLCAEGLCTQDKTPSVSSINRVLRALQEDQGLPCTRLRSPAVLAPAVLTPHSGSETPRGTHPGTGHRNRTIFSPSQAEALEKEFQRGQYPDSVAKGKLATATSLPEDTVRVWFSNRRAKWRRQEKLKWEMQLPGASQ

VENTX [5] = target: T3, VENTX (Homo sapiens, UniProt O95231 78-163, Y115F)
T3 sequence: T1 sequence with Y38F

PAX4 [6] = target: T4, PAX4 (Homo sapiens, UniProt O43316 9-242)
T4 sequence: T2 sequence with K192R

HOXB9 [7] = target: HOXB9 (Homo sapiens, UniProt P17482 171-250)
HOXB9 (Homo sapiens, UniProt P17482 171-250), sequence (P17482 171-250): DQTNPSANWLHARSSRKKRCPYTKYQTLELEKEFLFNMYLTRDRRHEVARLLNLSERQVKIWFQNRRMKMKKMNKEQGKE

PAX4 [8] = target: T5, PAX4 (Homo sapiens, UniProt O43316 9-242, R200Q)
T5 sequence: T2 sequence with K192Q

HOXC9 [9] = target: HOXC9 (Homo sapiens, UniProt P31274 178-260, R193K)
HOXC9 (Homo sapiens, UniProt P31274 178-260, R193K), sequence (P31274 178-260 R193K): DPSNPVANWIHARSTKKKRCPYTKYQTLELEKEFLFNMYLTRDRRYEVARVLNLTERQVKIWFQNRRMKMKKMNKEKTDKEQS

HOXA2 [10] = target: HOXA2 (Homo sapiens, UniProt O43364 129-215, R185K)
HOXA2 (Homo sapiens, UniProt O43364 129-215, R185K), sequence (O43364 129-215 R185K): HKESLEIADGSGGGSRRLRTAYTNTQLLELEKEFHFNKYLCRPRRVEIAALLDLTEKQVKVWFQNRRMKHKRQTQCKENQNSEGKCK

PAX4 [11] = target: T6, PAX4 (Homo sapiens, UniProt O43316 9-242, F177V)
T6 sequence: T2 sequence with F169V, K192R

HOXC10 = HOXC10 (Homo sapiens, UniProt Q9NYD6 254-340, K271E)
HOXC10, sequence (Q9NYD6 254-340 K271E): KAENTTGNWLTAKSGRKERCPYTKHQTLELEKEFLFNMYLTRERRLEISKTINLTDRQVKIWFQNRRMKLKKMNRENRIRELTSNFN

PAX4 [12] = target: T7, PAX4 (Homo sapiens, UniProt O43316 9-242, F177Y)
T7 sequence: T2 sequence with F169Y, K192R

VAX1 = VAX1 (Homo sapiens, UniProt Q5SQQ9 86-172)
VAX1, sequence (Q5SQQ9 86-172): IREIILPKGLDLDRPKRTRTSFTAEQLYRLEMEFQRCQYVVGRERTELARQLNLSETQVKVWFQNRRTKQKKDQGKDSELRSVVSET

HOXB9 [13] = target: HOXB9 (Homo sapiens, UniProt P17482 171-250, R186Q)
HOXB9 (Homo sapiens, UniProt P17482 171-250, R186Q), sequence (P17482 171-250 R186Q): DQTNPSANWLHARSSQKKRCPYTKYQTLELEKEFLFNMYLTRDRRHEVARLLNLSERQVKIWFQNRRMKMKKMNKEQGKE

HOXC9 [14] = target: HOXC9 (Homo sapiens, UniProt P31274 178-260, R222W)
HOXC9 (Homo sapiens, UniProt P31274 178-260, R222W), sequence (P31274 178-260 R222W): as the sequence (P31274 178-260 R193K) above, with K16R, R45W counted along it

PAX4 [15] = target: T8, PAX4 (Homo sapiens, UniProt O43316 9-242, R227W)
T8 sequence: T2 sequence with K192R, R219W

HOXA2 [16] = target: HOXA2 (Homo sapiens, UniProt O43364 129-215, Y150S)
HOXA2 (Homo sapiens, UniProt O43364 129-215, Y150S), sequence (O43364 129-215 Y150S): as the sequence (O43364 129-215 R185K) above, with Y22S, K57R counted along it

HOXA2 [17] = target: HOXA2 (Homo sapiens, UniProt O43364 129-215)
HOXA2 (Homo sapiens, UniProt O43364 129-215), sequence (O43364 129-215): as the sequence (O43364 129-215 R185K) above, with K57R counted along it

HOXB9 (Homo sapiens, UniProt P17482 171-250, T197M), sequence (P17482 171-250 T197M): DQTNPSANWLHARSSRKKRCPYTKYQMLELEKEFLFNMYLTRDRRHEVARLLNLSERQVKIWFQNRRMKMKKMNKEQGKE
HOXC9 (Homo sapiens, UniProt P31274 178-260, K195R), sequence (P31274 178-260 K195R): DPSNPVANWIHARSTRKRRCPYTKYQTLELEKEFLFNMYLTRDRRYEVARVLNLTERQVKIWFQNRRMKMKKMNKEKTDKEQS
NKX2-5, sequence (P52952 125-210 R139K): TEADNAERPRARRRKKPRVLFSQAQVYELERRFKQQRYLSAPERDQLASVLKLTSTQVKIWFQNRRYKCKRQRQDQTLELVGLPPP

| Sequence | binding signal (NKX2-5) | binding signal (HOXB9 [1]) | binding signal (HOXC9 [2]) | binding signal (VENTX [3]) | binding signal (PAX4 [4]) | binding signal (VENTX [5]) | binding signal (PAX4 [6]) | binding signal (HOXB9 [7]) | binding signal (PAX4 [8]) | binding signal (HOXC9 [9]) | binding signal (HOXA2 [10]) | binding signal (PAX4 [11]) | binding signal (HOXC10) | binding signal (PAX4 [12]) | binding signal (VAX1) | binding signal (HOXB9 [13]) | binding signal (HOXC9 [14]) | binding signal (PAX4 [15]) | binding signal (HOXA2 [16]) | binding signal (HOXA2 [17]) |
| --- | --- | --- | --- | --- | --- | --- | --- | --- | --- | --- | --- | --- | --- | --- | --- | --- | --- | --- | --- | --- |
| AGCCACTC | 11.6 upbm affinity estimate (log intensity, higher = more binding, comparable within an allelic series) | – | – | – | – | – | – | – | – | – | – | – | – | – | – | – | – | – | – | – |
| AATAATTA | – | 10.3 upbm affinity estimate (log intensity, higher = more binding, comparable within an allelic series) | 12.7 upbm affinity estimate (log intensity, higher = more binding, comparable within an allelic series) | 12.4 upbm affinity estimate (log intensity, higher = more binding, comparable within an allelic series) | 11.8 upbm affinity estimate (log intensity, higher = more binding, comparable within an allelic series) | 11.8 upbm affinity estimate (log intensity, higher = more binding, comparable within an allelic series) | 12.3 upbm affinity estimate (log intensity, higher = more binding, comparable within an allelic series) | 11.9 upbm affinity estimate (log intensity, higher = more binding, comparable within an allelic series) | 12.2 upbm affinity estimate (log intensity, higher = more binding, comparable within an allelic series) | 12.6 upbm affinity estimate (log intensity, higher = more binding, comparable within an allelic series) | 13.6 upbm affinity estimate (log intensity, higher = more binding, comparable within an allelic series) | 10.8 upbm affinity estimate (log intensity, higher = more binding, comparable within an allelic series) | 11.9 upbm affinity estimate (log intensity, higher = more binding, comparable within an allelic series) | 11.1 upbm affinity estimate (log intensity, higher = more binding, comparable within an allelic series) | 13.3 upbm affinity estimate (log intensity, higher = more binding, comparable within an allelic series) | 11.6 upbm affinity estimate (log intensity, higher = more binding, comparable within an allelic series) | 11.1 upbm affinity estimate (log intensity, higher = more binding, comparable within an allelic series) | 11.2 upbm affinity estimate (log intensity, higher = more binding, comparable within an allelic series) | 10.9 upbm affinity estimate (log intensity, higher = more binding, comparable within an allelic series) | 12.9 upbm affinity estimate (log intensity, higher = more binding, comparable within an allelic series) |
| ATTAATGA | – | 10.4 upbm affinity estimate (log intensity, higher = more binding, comparable within an allelic series) | 13 upbm affinity estimate (log intensity, higher = more binding, comparable within an allelic series) | 12.8 upbm affinity estimate (log intensity, higher = more binding, comparable within an allelic series) | 11.8 upbm affinity estimate (log intensity, higher = more binding, comparable within an allelic series) | 12.1 upbm affinity estimate (log intensity, higher = more binding, comparable within an allelic series) | 12.3 upbm affinity estimate (log intensity, higher = more binding, comparable within an allelic series) | 12.2 upbm affinity estimate (log intensity, higher = more binding, comparable within an allelic series) | 12.1 upbm affinity estimate (log intensity, higher = more binding, comparable within an allelic series) | 12.9 upbm affinity estimate (log intensity, higher = more binding, comparable within an allelic series) | 13.7 upbm affinity estimate (log intensity, higher = more binding, comparable within an allelic series) | 10.6 upbm affinity estimate (log intensity, higher = more binding, comparable within an allelic series) | 12.3 upbm affinity estimate (log intensity, higher = more binding, comparable within an allelic series) | 11.1 upbm affinity estimate (log intensity, higher = more binding, comparable within an allelic series) | 13.4 upbm affinity estimate (log intensity, higher = more binding, comparable within an allelic series) | 11.9 upbm affinity estimate (log intensity, higher = more binding, comparable within an allelic series) | 11.2 upbm affinity estimate (log intensity, higher = more binding, comparable within an allelic series) | 11 upbm affinity estimate (log intensity, higher = more binding, comparable within an allelic series) | 11 upbm affinity estimate (log intensity, higher = more binding, comparable within an allelic series) | 12.9 upbm affinity estimate (log intensity, higher = more binding, comparable within an allelic series) |
| ATTAATTG | – | 10.3 upbm affinity estimate (log intensity, higher = more binding, comparable within an allelic series) | 12.8 upbm affinity estimate (log intensity, higher = more binding, comparable within an allelic series) | 12.8 upbm affinity estimate (log intensity, higher = more binding, comparable within an allelic series) | 11.8 upbm affinity estimate (log intensity, higher = more binding, comparable within an allelic series) | 11.9 upbm affinity estimate (log intensity, higher = more binding, comparable within an allelic series) | 12.4 upbm affinity estimate (log intensity, higher = more binding, comparable within an allelic series) | 12.2 upbm affinity estimate (log intensity, higher = more binding, comparable within an allelic series) | 12.2 upbm affinity estimate (log intensity, higher = more binding, comparable within an allelic series) | 12.7 upbm affinity estimate (log intensity, higher = more binding, comparable within an allelic series) | 13.5 upbm affinity estimate (log intensity, higher = more binding, comparable within an allelic series) | 10.7 upbm affinity estimate (log intensity, higher = more binding, comparable within an allelic series) | 12.2 upbm affinity estimate (log intensity, higher = more binding, comparable within an allelic series) | 11.2 upbm affinity estimate (log intensity, higher = more binding, comparable within an allelic series) | 13.2 upbm affinity estimate (log intensity, higher = more binding, comparable within an allelic series) | 11.8 upbm affinity estimate (log intensity, higher = more binding, comparable within an allelic series) | 11.2 upbm affinity estimate (log intensity, higher = more binding, comparable within an allelic series) | 11 upbm affinity estimate (log intensity, higher = more binding, comparable within an allelic series) | 11 upbm affinity estimate (log intensity, higher = more binding, comparable within an allelic series) | 12.6 upbm affinity estimate (log intensity, higher = more binding, comparable within an allelic series) |
| ATTAATTA | – | 10.6 upbm affinity estimate (log intensity, higher = more binding, comparable within an allelic series) | 13.3 upbm affinity estimate (log intensity, higher = more binding, comparable within an allelic series) | 13.2 upbm affinity estimate (log intensity, higher = more binding, comparable within an allelic series) | 12.2 upbm affinity estimate (log intensity, higher = more binding, comparable within an allelic series) | 12.5 upbm affinity estimate (log intensity, higher = more binding, comparable within an allelic series) | 12.8 upbm affinity estimate (log intensity, higher = more binding, comparable within an allelic series) | 12.6 upbm affinity estimate (log intensity, higher = more binding, comparable within an allelic series) | 12.8 upbm affinity estimate (log intensity, higher = more binding, comparable within an allelic series) | 13.2 upbm affinity estimate (log intensity, higher = more binding, comparable within an allelic series) | 14 upbm affinity estimate (log intensity, higher = more binding, comparable within an allelic series) | 11.1 upbm affinity estimate (log intensity, higher = more binding, comparable within an allelic series) | 12.7 upbm affinity estimate (log intensity, higher = more binding, comparable within an allelic series) | 11.6 upbm affinity estimate (log intensity, higher = more binding, comparable within an allelic series) | 13.8 upbm affinity estimate (log intensity, higher = more binding, comparable within an allelic series) | 12.3 upbm affinity estimate (log intensity, higher = more binding, comparable within an allelic series) | 11.5 upbm affinity estimate (log intensity, higher = more binding, comparable within an allelic series) | 11.4 upbm affinity estimate (log intensity, higher = more binding, comparable within an allelic series) | 11.1 upbm affinity estimate (log intensity, higher = more binding, comparable within an allelic series) | 13.3 upbm affinity estimate (log intensity, higher = more binding, comparable within an allelic series) |
| AGTGCCTA | 11.2 upbm affinity estimate (log intensity, higher = more binding, comparable within an allelic series) | – | – | – | – | – | – | – | – | – | – | – | – | – | – | – | – | – | – | – |
| ATAATTAT | – | 10.4 upbm affinity estimate (log intensity, higher = more binding, comparable within an allelic series) | 12.9 upbm affinity estimate (log intensity, higher = more binding, comparable within an allelic series) | 12.3 upbm affinity estimate (log intensity, higher = more binding, comparable within an allelic series) | 11.9 upbm affinity estimate (log intensity, higher = more binding, comparable within an allelic series) | 11.8 upbm affinity estimate (log intensity, higher = more binding, comparable within an allelic series) | 12.4 upbm affinity estimate (log intensity, higher = more binding, comparable within an allelic series) | 12 upbm affinity estimate (log intensity, higher = more binding, comparable within an allelic series) | 12.3 upbm affinity estimate (log intensity, higher = more binding, comparable within an allelic series) | 12.8 upbm affinity estimate (log intensity, higher = more binding, comparable within an allelic series) | 13.8 upbm affinity estimate (log intensity, higher = more binding, comparable within an allelic series) | 10.9 upbm affinity estimate (log intensity, higher = more binding, comparable within an allelic series) | 12.1 upbm affinity estimate (log intensity, higher = more binding, comparable within an allelic series) | 11.3 upbm affinity estimate (log intensity, higher = more binding, comparable within an allelic series) | 13.2 upbm affinity estimate (log intensity, higher = more binding, comparable within an allelic series) | 11.7 upbm affinity estimate (log intensity, higher = more binding, comparable within an allelic series) | 11.2 upbm affinity estimate (log intensity, higher = more binding, comparable within an allelic series) | 11.3 upbm affinity estimate (log intensity, higher = more binding, comparable within an allelic series) | 10.9 upbm affinity estimate (log intensity, higher = more binding, comparable within an allelic series) | 13.1 upbm affinity estimate (log intensity, higher = more binding, comparable within an allelic series) |
| AATTAGTC | – | – | – | – | 11.7 upbm affinity estimate (log intensity, higher = more binding, comparable within an allelic series) | – | 12.2 upbm affinity estimate (log intensity, higher = more binding, comparable within an allelic series) | – | 12.1 upbm affinity estimate (log intensity, higher = more binding, comparable within an allelic series) | – | – | 10.4 upbm affinity estimate (log intensity, higher = more binding, comparable within an allelic series) | – | 10.8 upbm affinity estimate (log intensity, higher = more binding, comparable within an allelic series) | – | – | – | 10.9 upbm affinity estimate (log intensity, higher = more binding, comparable within an allelic series) | – | – |
| ATTAATAG | – | 10.1 upbm affinity estimate (log intensity, higher = more binding, comparable within an allelic series) | 12.7 upbm affinity estimate (log intensity, higher = more binding, comparable within an allelic series) | – | – | – | – | 11.9 upbm affinity estimate (log intensity, higher = more binding, comparable within an allelic series) | – | 12.6 upbm affinity estimate (log intensity, higher = more binding, comparable within an allelic series) | – | – | 12 upbm affinity estimate (log intensity, higher = more binding, comparable within an allelic series) | – | 12.6 upbm affinity estimate (log intensity, higher = more binding, comparable within an allelic series) | 11.7 upbm affinity estimate (log intensity, higher = more binding, comparable within an allelic series) | 11.1 upbm affinity estimate (log intensity, higher = more binding, comparable within an allelic series) | – | – | – |
